{"source": "PubChem BioAssay AID1578", "about": "(Sanford-Burnham Center for Chemical Genomics, 2009)", "note": "“And” between values parts separate entries of the source, which are not always exact repeats. Equal values may be shown once. Among all 290,000 compounds or so, about 3,000 (1%) were called active. For the sample, actives were picked, then their nearest neighbours and some compounds at random. Values without a mark were called inactive. No stated cut-off is given here; in the data, active means inhibition mostly above about 36% (no sharp cut-off); inactive means mostly below about 34%.", "data": [{"assay": "NOD1 signaling inhibitors, primary screen, cell-based, luminescence, uHTS (AID 1578);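 further: HEK-293T reporter cells stimulated with the NOD1 agonist gamma-tri-DAP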", "conditions": "NOD1-driven NF-kB luciferase reporter cells, at 4 µM, active compounds read high", "values": [{"molecule": "COc1ccc(NC(=O)c2cc(-c3ccc(OC)c(OC)c3)on2)cc1OC", "inhibition": "-8.9%"}, {"molecule": "O=C(c1ccc(Cl)c([N+](=O)[O-])c1)N1CCN(c2ccccn2)CC1", "inhibition": "-1.9%"}, {"molecule": "COC(=O)CCCCC1SCC2NC(=O)NC21O", "note": "(configuration not stated)", "inhibition": "-2.5%"}, {"molecule": "N#C/C(=C(/O)c1ccco1)c1nc2ccccc2s1", "inhibition": "-3.1% and -9.8%"}, {"molecule": "O=C(COC(=O)/C=C/C(=O)N1CCN(c2ccccc2)CC1)NCc1ccc(F)cc1", "inhibition": "-5.2%"}, {"molecule": "COc1ccc(N(C(=O)Cn2nnc(-c3ccc(F)cc3)n2)C(C)C(=O)NC2CCCC2)cc1OC", "note": "(configuration not stated)", "inhibition": "10.1%"}, {"molecule": "CCOc1ccc(C(=O)NCCC(=O)N2CCC3(CC2)NCCc2[nH]cnc23)cc1", "inhibition": "-23.8%"}, {"molecule": "Cc1noc(C)c1C(=O)OCC(=O)Nc1ccccc1Oc1ccccc1", "inhibition": "-14%"}, {"molecule": "Cc1ccccc1NC(=O)c1ccc(Nc2c([N+](=O)[O-])cc([N+](=O)[O-])c3ccccc23)cc1", "inhibition": "76.4% (active)"}, {"molecule": "O=c1[nH]c(/C(Cl)=C/c2cc(Cl)ccc2O)nc2cc(Cl)ccc12", "inhibition": "81.7% (active)"}, {"molecule": "Cc1ccc(-c2nc3[nH]c(=O)cc(NC(=O)c4cccs4)n3n2)cc1", "inhibition": "-1.6%"}, {"molecule": "CCCc1sc(N/N=C/c2ccccn2)nc1-c1ccc(Br)cc1", "inhibition": "-37.7%"}, {"molecule": "Cc1ccc(C2=[N+]([O-])C3(CCCCC/C3=N\\O)N(O)C2(C)C)o1", "note": "(configuration not stated)", "inhibition": "14.4%"}, {"molecule": "CN(Cc1ccccc1F)c1nc(-c2cccnc2)nc2ccccc12", "inhibition": "25.5%"}, {"molecule": "CCOC(=O)N1CCN(CC(=O)Nc2ccc(F)c(F)c2)CC1", "inhibition": "10.6%"}, {"molecule": "CC1Cc2cc(S(=O)(=O)NCc3ccccc3)ccc2N1C(=O)C1CC1", "note": "(configuration not stated)", "inhibition": "-4.7%"}, {"molecule": "CCOc1ccc(-c2ccc(SC)nn2)cc1", "inhibition": "57.2% (active)"}, {"molecule": "COc1cc(-c2cc(C(=O)Nc3ccc(O)cc3)c3ccccc3n2)cc(OC)c1OC", "inhibition": "6.4%"}, {"molecule": "COc1ccc2cc(C(N)=O)c(=Nc3ccccc3)oc2c1", "inhibition": "34.9%"}, {"molecule": "CC(=O)N1N=C2/C(=C/c3ccccc3)CCCC2C1c1ccccc1", "note": "(configuration not stated)", "inhibition": "79.9% (active)"}, {"molecule": "Cc1ccc2c(c1)N(CCCC(=O)NCCCN1CCCC1=O)C(=O)CO2", "inhibition": "-14.9%"}, {"molecule": "CC1CCC(C(C)C)C(OCC(O)CN2CCCC(C)C2)C1", "note": "(configuration not stated)", "inhibition": "-44.4%"}, {"molecule": "CCOC(=O)c1cnc2ccc(OCC)cc2c1NCc1ccccc1", "inhibition": "-5.7%"}, {"molecule": "CCC(=O)c1ccc(OCC(=O)Nc2ccc(N3CCOCC3)cc2N2CCOCC2)cc1", "inhibition": "-43.2%"}, {"molecule": "CCOc1ccc(N=Nc2ccc(O)c3ncccc23)cc1", "inhibition": "25.7%"}, {"molecule": "CC1(C)C(C=C(Cl)Cl)C1C(=O)N/N=C/c1ccccc1F", "note": "(configuration not stated)", "inhibition": "80.1% (active)"}, {"molecule": "CCOc1ccccc1Nc1ncnc2ccc(Br)cc12", "inhibition": "-11.1%"}]}]}
